# Assay results: ChEMBL document CHEMBL1961873, “Compounds: GSK PKIS; Assays: Nanosyn kinase panel” (2012)
# Columns and labels:
# [1] = biological target: Serine/threonine-protein kinase PAK 6 (Homo sapiens) (UniProt Q9NQU5); settings: at 1 µM;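 further: values are mean percent inhibition of PAK6 kinase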
# [2] = tested on: Tyrosine-protein kinase ABL1 (Homo sapiens), P00519 [E255K]; settings: at 0.1 µM
# [3] = tested on: Tyrosine-protein kinase ABL1 (Homo sapiens), P00519 [E255K]; settings: at 1 µM
# [4] = tested on: Tyrosine-protein kinase ABL1 (Homo sapiens), P00519 [H396P]; settings: at 0.1 µM
# [5] = tested on: Tyrosine-protein kinase ABL1 (Homo sapiens), P00519 [H396P]; settings: at 1 µM
# [6] = tested on: Tyrosine-protein kinase ABL1 (Homo sapiens), P00519 [M351T]; settings: at 0.1 µM
# [7] = tested on: Tyrosine-protein kinase ABL1 (Homo sapiens), P00519 [M351T]; settings: at 1 µM
# [8] = tested on: Tyrosine-protein kinase ABL1 (Homo sapiens), P00519 [Q252H]; settings: at 0.1 µM
# [9] = tested on: Tyrosine-protein kinase ABL1 (Homo sapiens), P00519 [Q252H]; settings: at 1 µM
# [10] = tested on: Tyrosine-protein kinase ABL1 (Homo sapiens), P00519 [T315I]; settings: at 0.1 µM
# Sequence of Serine/threonine-protein kinase PAK 6 (Homo sapiens) (Q9NQU5 whole entry, looked up): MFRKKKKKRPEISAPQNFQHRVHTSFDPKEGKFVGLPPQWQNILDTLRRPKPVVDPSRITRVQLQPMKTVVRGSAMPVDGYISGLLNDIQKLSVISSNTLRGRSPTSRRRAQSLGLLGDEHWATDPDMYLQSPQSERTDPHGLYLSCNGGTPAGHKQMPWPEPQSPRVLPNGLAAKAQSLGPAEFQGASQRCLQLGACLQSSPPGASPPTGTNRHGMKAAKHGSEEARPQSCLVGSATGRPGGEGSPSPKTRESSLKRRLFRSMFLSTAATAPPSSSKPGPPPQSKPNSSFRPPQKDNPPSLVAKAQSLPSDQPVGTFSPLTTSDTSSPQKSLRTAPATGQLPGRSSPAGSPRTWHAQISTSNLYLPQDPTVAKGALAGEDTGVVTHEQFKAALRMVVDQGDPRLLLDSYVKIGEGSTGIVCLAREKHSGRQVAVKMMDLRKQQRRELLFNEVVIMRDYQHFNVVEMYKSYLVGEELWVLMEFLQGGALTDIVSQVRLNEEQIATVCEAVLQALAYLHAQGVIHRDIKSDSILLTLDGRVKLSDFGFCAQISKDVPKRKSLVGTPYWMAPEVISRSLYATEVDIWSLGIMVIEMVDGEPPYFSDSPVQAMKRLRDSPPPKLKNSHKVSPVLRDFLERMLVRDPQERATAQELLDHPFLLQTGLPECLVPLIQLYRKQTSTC
SMILES,inhibition [1] [%],inhibition [2] [%],inhibition [3] [%],inhibition [4] [%],inhibition [5] [%],inhibition [6] [%],inhibition [7] [%],inhibition [8] [%],inhibition [9] [%],inhibition [10] [%]
C[C@@H](Oc1cc(-n2cnc3ccc(OC[C@@H](O)CO)cc32)sc1C(N)=O)c1ccccc1Cl,-6.36,0.24,5.92,0,9.51,1.32,8.84,-1.76,8.32,-0.17
COc1cccc(-n2nc(C)c3c(N/N=C(\C)c4ccncc4)ncnc32)c1,-5.25,1.05,1.53,0.51,4.07,-0.39,4.06,0.65,3.19,-2.26
c1ccc(Nc2ncc(-c3ccccc3)o2)cc1,-5.22,2.44,8.33,6.74,20.6,1.76,17.6,5.59,13.7,-0.57
Cc1cc(O)cc(C)c1/C=C/c1cncc(C(=O)N(C)C)c1,-3.14,2.42,5.44,4.36,8.17,3.42,7.17,4.29,8.87,2.58
c1ccc(Cc2nc3ccc(Nc4ncnc5ccccc45)cc3[nH]2)cc1,7.47,2.13,4.34,1.27,3.84,0.27,5.2,4.19,6.39,2.12
CCS(=O)(=O)c1ccc(OC)c(Nc2ncc(-c3cccc(OC)c3)o2)c1,2.64,34,81.1,41.6,85.4,43.2,86.1,46.6,86.5,6.23
NC(=O)c1sc(-n2cnc3ccccc32)cc1OCc1ccccc1Br,-4.72,2.67,4,4.21,6.63,0.66,3.16,3.16,4.86,3.2
COC(=O)c1cncc(/C=C/c2c(C)cc(O)cc2C)c1,7.57,6.85,38,13.3,60,15.9,66.3,15.9,64.1,4.16
Cc1ccc(Nc2ccnc(Nc3cccc(C(N)=O)c3)n2)cc1O,4.03,71.2,93.4,76.5,94.4,74.4,95,67.6,91.5,7.09
CCn1c(-c2nonc2N)nc2ccc(F)cc21,0.67,2.57,4.59,4.55,4.61,2.2,2.4,4.86,3.17,3.34
CN(c1ccc(NC(=O)Nc2ccc(OC(F)(F)F)cc2)cc1)c1ccnc(Nc2cccc(S(N)(=O)=O)c2)n1,-2,17.2,65.3,47.6,86.9,64.9,91.2,65.8,90.2,48.7
C[C@@H](Oc1cc(-n2cnc3ccc(OCC4CCN(C)CC4)cc32)sc1C(N)=O)c1ccccc1C(F)(F)F,-0.65,-1.19,0.71,-1.32,1.14,0.4,2.58,-0.85,1.8,0.36
CN1CCN(C(=O)c2ccc(NC(=O)Nc3ccc(N(C)c4ccnc(Nc5ccc(CS(C)(=O)=O)cc5)n4)cc3)cc2)CC1,-8.2,3.11,29.9,18.1,67.8,24.1,72.6,21,69.6,17.6
CCS(=O)(=O)c1ccc(OC)c(Nc2nccc(N(C)c3ccc4c(C)n[nH]c4c3)n2)c1,-6.63,50.5,88.7,61.1,90.5,54,88.3,57.7,89.6,3.83
COc1ccc(-c2nn3ncccc3c2-c2ccnc(Nc3cccc(C(F)(F)F)c3)n2)cc1,-2.65,1.06,3.04,3.97,7.02,2.28,27,2.67,17.5,2.45
CCOc1nccc2c1nc(-c1nonc1N)n2CC,12.4,1.66,3.45,1.16,6.55,1.78,5.68,2.67,6.45,1.75
